Screening results deposited in PubChem BioAssay by several laboratories.
ADAM17 inh – ADAM17 inhibitors, primary screen, biochemical, QFRET; Disintegrin and metalloproteinase domain-containing protein 17 (Homo sapiens), P78536; recombinant ADAM17, EDANS/DABCYL FRET peptide cleavage; inhibition, % at 6.95 µM; 370,000 tested, 0.83% active; AID 720648, 2013;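 active = inhibition above the mean of compounds lying between control limits plus 3 SD, set per campaign, cut at about 8.5% in these data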;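 also: 0% = DMSO-only wells as the low control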
sPLA2-III inh – human group III sPLA2 inhibitors, primary screen, biochemical, QFRET, BODIPY PC-A2 liposome substrate | QFRET BODIPY PC-A2 liposome hydrolysis, fluorescence | inhibition, % at 12.2 µM | 370,000 tested, 0.56% active | AID 743126, 2013;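 active = inhibition above mean plus 3 SD of compounds lying within the high and low control bounds, cut at about 19% in these data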;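 also: 0% = median of test compound wells and 100% = no enzyme DMSO wells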
ADAM10 inh – human ADAM10 inhibitors, primary screen, biochemical, QFRET, HTS. inhibition, % at 7 µM. 370,000 tested, 0.62% active. Disintegrin and metalloproteinase domain-containing protein 10 (Homo sapiens), O14672. recombinant ADAM10, EDANS/DABCYL FRET peptide cleavage, 3 h;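 active = inhibition above a per-campaign cutoff equal to the mean of compounds falling between control-based bounds plus 3 SD, cut at about 20% in these data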;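 also: 0% = DMSO wells while the 100% control is not disclosed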
GRIN3A LBD mod – binders of NR3A ligand-binding domain, primary screen, biophysical, differential scanning fluorimetry, uHTS. Glutamate receptor ionotropic, NMDA 3A (GRIN3A) ligand-binding domain. NR3A LBD differential scanning fluorimetry, Tm shift; 0% = protein alone, 100% = glycine-bound protein. Tm shift relative to glycine control, % at 25 µM. 340,000 tested, 2.5% active. AID 1259313, 2017;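 active = melting temperature shift of at least 10% of the positive control shift, at one fixed dose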
FAS-TE inh – FAS thioesterase domain inhibitors, primary screen, biochemical, fluorescence intensity, uHTS | Fatty acid synthase (Homo sapiens), P49327 | recombinant FAS-TE, OMFH fluorogenic substrate, fluorescence endpoint | inhibition, % at 15 µM | 360,000 tested, 0.67% active | AID 602261, 2012;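 active = compounds whose normalised, plate-corrected inhibition of enzyme fluorescence in the single-dose primary screen is 50% or more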;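 also: 0% = DMSO with enzyme and 100% = substrate without enzyme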
Target sequence (P49327 whole entry, looked up, the tested form may be a part): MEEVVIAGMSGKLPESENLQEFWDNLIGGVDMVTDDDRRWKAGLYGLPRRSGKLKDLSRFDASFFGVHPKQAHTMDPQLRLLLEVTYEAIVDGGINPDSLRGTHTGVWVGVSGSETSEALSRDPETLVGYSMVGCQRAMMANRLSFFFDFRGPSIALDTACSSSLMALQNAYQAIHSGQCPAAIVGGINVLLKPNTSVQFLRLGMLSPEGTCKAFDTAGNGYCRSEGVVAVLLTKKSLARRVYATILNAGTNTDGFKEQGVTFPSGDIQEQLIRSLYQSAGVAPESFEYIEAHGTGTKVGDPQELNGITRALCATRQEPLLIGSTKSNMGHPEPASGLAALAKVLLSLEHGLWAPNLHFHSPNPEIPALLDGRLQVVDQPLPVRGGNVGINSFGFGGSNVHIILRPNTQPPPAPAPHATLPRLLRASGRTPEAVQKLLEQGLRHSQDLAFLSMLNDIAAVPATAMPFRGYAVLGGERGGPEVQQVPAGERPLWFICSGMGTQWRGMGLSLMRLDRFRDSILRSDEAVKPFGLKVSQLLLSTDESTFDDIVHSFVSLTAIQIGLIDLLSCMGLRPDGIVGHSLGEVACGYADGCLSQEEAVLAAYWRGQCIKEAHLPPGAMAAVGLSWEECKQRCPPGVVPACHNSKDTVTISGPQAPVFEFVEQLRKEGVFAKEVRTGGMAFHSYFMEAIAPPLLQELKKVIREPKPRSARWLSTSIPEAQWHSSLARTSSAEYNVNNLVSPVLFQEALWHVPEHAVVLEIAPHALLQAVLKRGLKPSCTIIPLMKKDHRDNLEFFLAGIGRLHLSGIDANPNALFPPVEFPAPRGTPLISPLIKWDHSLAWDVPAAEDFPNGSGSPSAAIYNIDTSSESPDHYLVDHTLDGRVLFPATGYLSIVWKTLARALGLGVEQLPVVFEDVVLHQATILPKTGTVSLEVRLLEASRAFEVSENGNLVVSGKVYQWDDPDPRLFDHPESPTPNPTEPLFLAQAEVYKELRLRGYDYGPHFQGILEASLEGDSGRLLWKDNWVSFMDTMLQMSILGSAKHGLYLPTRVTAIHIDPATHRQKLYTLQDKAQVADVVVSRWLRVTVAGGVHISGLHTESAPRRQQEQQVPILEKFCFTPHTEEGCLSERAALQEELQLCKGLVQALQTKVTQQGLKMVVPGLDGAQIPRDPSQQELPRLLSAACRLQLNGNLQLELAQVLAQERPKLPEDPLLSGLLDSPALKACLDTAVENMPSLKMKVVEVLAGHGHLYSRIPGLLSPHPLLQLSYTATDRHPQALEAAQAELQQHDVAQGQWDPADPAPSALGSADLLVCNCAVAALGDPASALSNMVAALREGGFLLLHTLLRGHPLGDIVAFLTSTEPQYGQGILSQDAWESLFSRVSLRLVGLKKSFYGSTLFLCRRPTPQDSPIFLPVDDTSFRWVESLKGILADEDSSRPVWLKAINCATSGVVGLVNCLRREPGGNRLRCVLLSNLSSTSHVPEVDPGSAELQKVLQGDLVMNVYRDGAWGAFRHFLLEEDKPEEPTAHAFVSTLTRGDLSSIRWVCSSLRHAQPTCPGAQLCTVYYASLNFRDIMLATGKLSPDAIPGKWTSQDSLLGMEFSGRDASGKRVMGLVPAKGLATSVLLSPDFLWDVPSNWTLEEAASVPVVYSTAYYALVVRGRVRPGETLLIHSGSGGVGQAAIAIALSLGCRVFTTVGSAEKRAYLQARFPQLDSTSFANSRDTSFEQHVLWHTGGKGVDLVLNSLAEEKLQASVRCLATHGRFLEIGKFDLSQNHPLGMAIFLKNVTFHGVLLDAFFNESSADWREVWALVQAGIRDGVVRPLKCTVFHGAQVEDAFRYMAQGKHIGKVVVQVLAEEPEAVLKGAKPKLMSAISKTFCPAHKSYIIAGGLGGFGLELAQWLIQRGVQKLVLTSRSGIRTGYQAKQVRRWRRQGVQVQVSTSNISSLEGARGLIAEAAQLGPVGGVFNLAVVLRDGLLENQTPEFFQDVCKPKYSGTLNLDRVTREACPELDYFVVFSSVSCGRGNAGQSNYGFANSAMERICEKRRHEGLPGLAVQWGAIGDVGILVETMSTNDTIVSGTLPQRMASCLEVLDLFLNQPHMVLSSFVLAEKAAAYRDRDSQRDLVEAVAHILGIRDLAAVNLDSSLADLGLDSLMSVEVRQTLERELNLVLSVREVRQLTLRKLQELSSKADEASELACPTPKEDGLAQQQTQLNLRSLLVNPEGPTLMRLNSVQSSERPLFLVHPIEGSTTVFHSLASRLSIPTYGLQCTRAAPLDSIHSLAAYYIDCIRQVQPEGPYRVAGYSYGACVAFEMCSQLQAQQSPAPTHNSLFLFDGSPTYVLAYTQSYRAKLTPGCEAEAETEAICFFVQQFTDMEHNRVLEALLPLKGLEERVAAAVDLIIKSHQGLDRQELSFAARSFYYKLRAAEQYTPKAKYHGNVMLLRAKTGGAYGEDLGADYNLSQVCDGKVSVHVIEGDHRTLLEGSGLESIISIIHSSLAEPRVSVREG
* marks the source's active call; other numbers are inactive results. Rows were chosen to be rich in hits. Some 4.3% of all compounds tested hit in one or more screens of this group.

For CC(C)c1c(C(=O)N/N=C/C=C/c2ccccc2)nnn1-c1nonc1N the results were ADAM17 inh 3, sPLA2-III inh -15, ADAM10 inh 5, GRIN3A LBD mod 17* and FAS-TE inh 7.
Screening C=CC[C@@H](CC(=O)N[C@H](CO)Cc1ccccc1)C(=O)N[C@H](COC(=O)[C@H](CC=C)CC(=O)OC(C)(C)C)Cc1c[nH]c2ccccc12 returned ADAM17 inh 17*, sPLA2-III inh -66, ADAM10 inh 29*, GRIN3A LBD mod -3 and FAS-TE inh 15.
`CCCCNC(=O)C1(C(=O)c2ccc(OC)cc2)CC(c2ccccc2C(F)(F)F)=NO1` (configuration not stated) gave ADAM17 inh 4, sPLA2-III inh -4 and ADAM10 inh 11.
CC(C)(C)c1ccc(-c2nnc3n2N=C(c2ccc(Cl)cc2)CS3)cc1 was read as ADAM17 inh -2, sPLA2-III inh 3 and ADAM10 inh -4.
Screening O=C1NC2(CCCCC2)Cc2ccccc21 returned ADAM17 inh -3, sPLA2-III inh -4, ADAM10 inh 6, GRIN3A LBD mod -2 and FAS-TE inh -6.
Screening COc1ccc(/C=C/c2nc(-c3ccccc3O)n[nH]2)cc1 returned ADAM17 inh 7, sPLA2-III inh -239, ADAM10 inh 12, GRIN3A LBD mod 40* and FAS-TE inh 3.
`O=c1c2ccccc2nc(N/N=C/c2c(O)ccc3ccccc23)n1O` gave ADAM17 inh -39, sPLA2-III inh 17, ADAM10 inh -113, GRIN3A LBD mod 12* and FAS-TE inh -126.
`CCNC(=S)Nc1ccc2c(c1)oc1ccccc12` gave ADAM17 inh -2, sPLA2-III inh 10, ADAM10 inh 8, GRIN3A LBD mod 10* and FAS-TE inh 9.
Screening Cc1ccc(OCc2nnc(SCC(=O)c3ccc(-c4ccccc4)cc3)n2Cc2ccco2)cc1 returned ADAM17 inh -3, sPLA2-III inh -10 and ADAM10 inh -8.
`O=C(NC(=S)Nc1ccc(NC(=O)c2cccs2)cc1)c1ccco1` gave ADAM17 inh 3, sPLA2-III inh 4, ADAM10 inh 6, GRIN3A LBD mod 24* and FAS-TE inh 1.
For COC(=O)CNC(=O)[C@H](Cc1ccccc1)NC1(C(=O)NCCc2c[nH]c3ccccc23)CCCCC1 the results were ADAM17 inh 4, sPLA2-III inh -53 and ADAM10 inh 6.
`CC(=O)c1sc2nc(-c3ccc(C)cc3)c3c(c2c1N)CCCC3` gave ADAM17 inh -100, sPLA2-III inh -14, ADAM10 inh -263, GRIN3A LBD mod 10* and FAS-TE inh 26.
Screening C[C@H](CO)N1C[C@H](C)[C@H](CN(C)Cc2ccc(Oc3ccccc3)cc2)Oc2ccc(NC(=O)Nc3cccc4ccccc34)cc2CC1=O returned ADAM17 inh -9, sPLA2-III inh -7, ADAM10 inh -32, GRIN3A LBD mod 12* and FAS-TE inh 23.
`C[C@@H]1CN([C@@H](C)CO)S(=O)(=O)c2ccc(Br)cc2O[C@@H]1CN(C)Cc1ccc2c(c1)OCO2` gave ADAM17 inh 2, sPLA2-III inh -17 and ADAM10 inh 8.
`COc1ccc(C=O)cc1CSc1ccccn1` gave ADAM17 inh -1, sPLA2-III inh -8, ADAM10 inh 3, GRIN3A LBD mod -1 and FAS-TE inh -5.
`CCCc1cc(=O)n2[nH]c(C)c(-c3ccccc3)c2n1` gave ADAM17 inh -8, sPLA2-III inh 4, ADAM10 inh -20, GRIN3A LBD mod 1 and FAS-TE inh -6.
Screening O=C(N/N=C/c1ccccc1F)C(=O)N1CCCCCC1 returned ADAM17 inh 0, sPLA2-III inh -1, ADAM10 inh 5, GRIN3A LBD mod -1 and FAS-TE inh -2.
Screening O=[N+]([O-])c1cc(/C=N\O)ccc1Oc1ccc(F)cc1 returned ADAM17 inh 5, sPLA2-III inh -21, ADAM10 inh 2, GRIN3A LBD mod 16* and FAS-TE inh 35.
CCN(CC)Cc1c(C(=O)N/N=C/c2ccc(C)o2)nnn1-c1nonc1N was read as ADAM17 inh 5, sPLA2-III inh -7, ADAM10 inh 11, GRIN3A LBD mod 1 and FAS-TE inh -6.
Screening COCCOC(=O)N(C)C[C@@H]1OCCCC[C@H](C)Oc2ccc(NC(=O)Nc3ccccc3)cc2C(=O)N([C@@H](C)CO)C[C@H]1C returned ADAM17 inh -2, sPLA2-III inh -15 and ADAM10 inh -2.
Screening CCCOc1ccc(-c2c(C(=O)N/N=C/c3ccc(OCC)cc3)nnn2-c2nonc2N)cc1 returned ADAM17 inh -1, sPLA2-III inh -11, ADAM10 inh -4, GRIN3A LBD mod 5 and FAS-TE inh 3.
Cc1ccc2nc(-c3ccc(SCC(=O)Nc4nnc(C)s4)nc3)[nH]c2c1 was read as ADAM17 inh -60, sPLA2-III inh -9, ADAM10 inh -168, GRIN3A LBD mod 24* and FAS-TE inh -4.
For NS(=O)(=O)c1ccc(NC(=O)COC(=O)c2cn(-c3ccccc3)nc2-c2ccc(F)cc2)cc1 the results were ADAM17 inh -2, sPLA2-III inh -2, ADAM10 inh 3, GRIN3A LBD mod 16* and FAS-TE inh -8.
Screening Cc1onc(-c2ccccc2)c1C(=O)NCc1ccc(F)cc1 returned ADAM17 inh -1, sPLA2-III inh -1, ADAM10 inh 5, GRIN3A LBD mod 11* and FAS-TE inh -2.
Screening Cc1cc(C)c(C#N)c(SCCS(=O)(=O)Cc2ccc(Cl)cc2)n1 returned ADAM17 inh -7, sPLA2-III inh -3, ADAM10 inh -10, GRIN3A LBD mod 18* and FAS-TE inh 24.
For COc1ccccc1CCn1cnc(-c2ccc(Cl)cc2)c1CC(C)C the results were ADAM17 inh 0, sPLA2-III inh -4 and ADAM10 inh 5.
`CC(=O)NC(c1cccc([N+](=O)[O-])c1)c1ccc2cccnc2c1O` (configuration not stated) gave ADAM17 inh 2, sPLA2-III inh 0, ADAM10 inh 9, GRIN3A LBD mod 0 and FAS-TE inh 21.
CCOC(=O)[C@]12CCCCC/C=C\1N(CCc1ccc(Cl)cc1)C(=O)[C@H]2CC(=O)NCCCOC was read as ADAM17 inh -1, sPLA2-III inh -9 and ADAM10 inh 0.
For Nc1nonc1-n1nnc(C(=O)N/N=C/c2ccncc2)c1CSc1ccccc1 the results were ADAM17 inh -4, sPLA2-III inh 4, ADAM10 inh 0, GRIN3A LBD mod 11* and FAS-TE inh 7.
For CNC(=O)c1ccc(NC(=O)Nc2ccccc2)cc1 the results were ADAM17 inh -3, sPLA2-III inh -5, ADAM10 inh 3, GRIN3A LBD mod 26* and FAS-TE inh -3.
Screening COC(=O)[C@]12C[C@H](CC(=O)N3CCN(C(=O)C4CC4)CC3)C(=O)N(CCc3ccc(OC)c(OC)c3)C1=C[C@H](COCc1ccccc1)O[C@@H]2C returned ADAM17 inh -2, sPLA2-III inh -5 and ADAM10 inh 2.
